Experimental data from PubChem BioAssay AID1159580 (chemical genetic matrix, 2015).
“And” between values parts separate entries of the source, which are not always exact repeats. Identical values can stand only once. In all, about 5,500 compounds went through this assay and about 2,000 (36%) were called active. Another 18% or so got no clear call; they are omitted. No stated cut-off is given here; in the data, active means normalized growth mostly below about 0.91 (no sharp cut-off); inconclusive means no clear call, values can overlap the other calls; inactive means mostly above about 0.92. The list shows a part of the results.

Experiment: chemical genetic growth profiling, strain panel (AID 1159580);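 further: tested at 20 µM; growth read once vehicle control cultures reached saturation at 30 °C; 1 = growth at the plate median or of vehicle wells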
Settings: S. cerevisiae deletion strains, growth OD

Measured: normalized growth

Cc1cc(O)c(C=O)c2c1C(=O)Oc1c(COC(=O)/C=C/C(=O)O)c(O)c(C(=O)O)c(C)c1O2
inactive: locus YAL021C, strain ccr4, stronger effect = lower value 0.915 | locus YAL030W, strain snc1, stronger effect = lower value 0.96 | locus YBL061C, strain skt5, stronger effect = lower value 0.96 | locus YBR009C, strain hhf1, stronger effect = lower value 0.937 | locus YBR021W, strain FUR4, stronger effect = lower value 1.06 | locus YBR023C, strain chs3, stronger effect = lower value 0.967 | locus YBR171W, strain sec66, stronger effect = lower value 0.983 | locus YBR229C, strain ROT2, stronger effect = lower value 0.988 | locus YBR279W, strain paf1, stronger effect = lower value 0.933 | locus YCL011C, strain gbp2, stronger effect = lower value 0.974 | locus YCL016C, strain dcc1, stronger effect = lower value 0.992 | locus YCL029C, strain bik1, stronger effect = lower value 0.98 | locus YCL069W, strain vba3, stronger effect = lower value 0.973 | locus YCR088W, strain abp1, stronger effect = lower value 1.02 | locus YDL005C, strain med2, stronger effect = lower value 1.02 | locus YDL035C, strain GPR1, stronger effect = lower value 0.929 | locus YDL040C, strain nat1, stronger effect = lower value 1 | locus YDL074C, strain BRE1, stronger effect = lower value 0.936 | locus YDL101C, strain DUN1, stronger effect = lower value 0.959 | locus YDL185W, strain tfp1, stronger effect = lower value 0.919 | locus YDL192W, strain arf1, stronger effect = lower value 0.95 | locus YDR001C, strain nth1, stronger effect = lower value 0.998 | locus YDR101C, strain arx1, stronger effect = lower value 0.977 | locus YDR137W, strain rgp1, stronger effect = lower value 1.04 | locus YDR150W, strain NUM1, stronger effect = lower value 0.951 | locus YDR159W, strain sac3, stronger effect = lower value 0.981 | locus YDR195W, strain ref2 1.1 | locus YDR297W, strain sur2, stronger effect = lower value 0.957 | locus YDR318W, strain mcm21, stronger effect = lower value 0.991 | locus YDR335W, strain msn5, stronger effect = lower value 0.943 | locus YDR388W, stronger effect = lower value 0.992 | locus YDR392W, strain spt3, stronger effect = lower value 0.813 | locus YDR502C, strain sam2, stronger effect = lower value 0.96 | locus YEL003W, strain gim4, stronger effect = lower value 0.977 | locus YEL037C, strain rad23, stronger effect = lower value 0.939 | locus YEL061C, strain CIN8 (second series), stronger effect = lower value 0.993 | locus YEL061C, strain CIN8, stronger effect = lower value 0.97 | locus YER016W, strain bim1, stronger effect = lower value 1.03 | locus YER110C, stronger effect = lower value 0.981 | locus YER155C, strain BEM2 (second series), stronger effect = lower value 1.01 | locus YER155C, strain BEM2, stronger effect = lower value 1 | locus YER167W, strain BCK2, stronger effect = lower value 1.01 | locus YGL078C, strain dbp3, stronger effect = lower value 0.969 | locus YGL086W, strain mad1, stronger effect = lower value 0.971 | locus YGL167C, strain pmr1, stronger effect = lower value 0.993 | locus YGL227W, strain vid30, stronger effect = lower value 1.02 | locus YGL240W, strain doc1, stronger effect = lower value 1.06 | locus YGL248W, strain PDE1, stronger effect = lower value 0.947 | locus YGR135W, strain pre9, stronger effect = lower value 0.958 | locus YGR252W, strain gcn5, stronger effect = lower value 1.12 | locus YHR013C, strain ard1, stronger effect = lower value 0.877 | locus YHR030C, strain SLT2, stronger effect = lower value 0.973 and 0.971 | locus YHR079C, strain IRE1 (second series), stronger effect = lower value 0.994 | locus YHR079C, strain IRE1, stronger effect = lower value 0.985 | locus YHR094C, strain hxt1, stronger effect = lower value 0.994 | locus YHR129C, strain ARP1, stronger effect = lower value 0.937 | locus YHR200W, strain rpn10, stronger effect = lower value 0.976 | locus YIL066C, strain RNR3, stronger effect = lower value 0.896 | locus YIL073C, strain SPO22, stronger effect = lower value 0.898 | locus YIL125W, strain kgd1, stronger effect = lower value 0.969 | locus YIR030C, strain dcg1, stronger effect = lower value 0.993 | locus YJL092W, strain hpr5, stronger effect = lower value 0.952 | locus YJL095W, strain BCK1 (second series), stronger effect = lower value 0.961 | locus YJL095W, strain BCK1, stronger effect = lower value 0.904 and 0.959 | locus YJL115W, strain asf1, stronger effect = lower value 1 | locus YJL129C, strain trk1, stronger effect = lower value 1.08 | locus YJL134W, strain LCB3, stronger effect = lower value 0.978 | locus YJL154C, strain vps35, stronger effect = lower value 0.992 | locus YJL164C, strain tpk1, stronger effect = lower value 0.935 | locus YJL166W, strain qcr8, stronger effect = lower value 0.947 | locus YJL168C, strain set2, stronger effect = lower value 0.974 | locus YJL187C, strain SWE1 (second series), stronger effect = lower value 0.879
active: locus YAL026C, strain drs2, stronger effect = lower value 0.841 | locus YBR231C, strain swc5, stronger effect = lower value 0.885 | locus YCL061C, strain MRC1, stronger effect = lower value 0.912 | locus YDR069C, strain doa4, stronger effect = lower value 0.883 | locus YDR162C, strain NBP2, stronger effect = lower value 0.808 | locus YDR334W, strain swr1, stronger effect = lower value 0.891 | locus YER015W, strain faa2, stronger effect = lower value 0.874 | locus YER111C, strain swi4, stronger effect = lower value 0.906 | locus YFR010W, strain ubp6, stronger effect = lower value 0.873 | locus YGL173C, strain kem1, stronger effect = lower value 0.856 | locus YGL253W, strain hxk2, stronger effect = lower value 0.787 | locus YGR229C, strain SMI1, stronger effect = lower value 0.734 | locus YHR027C, strain rpn1, stronger effect = lower value 0.761 | locus YHR142W, strain chs7, stronger effect = lower value 0.852
